Test results as given in ChEMBL document CHEMBL1201862, “PubChem BioAssay data set” (2004).
Out of some 390,000 compounds screened, about 910 (0.23%) were called active. Not shown: some 5% with an inconclusive outcome. No cut-off for these calls is given here. The full list was thinned out, with actives kept by preference.

These compounds were tested against T1, Ubiquitin carboxyl-terminal hydrolase 1 (Homo sapiens) (UniProt O94782) (assay: Inhibitors of USP1/UAF1: Primary Screen.).
T1 sequence (whole entry): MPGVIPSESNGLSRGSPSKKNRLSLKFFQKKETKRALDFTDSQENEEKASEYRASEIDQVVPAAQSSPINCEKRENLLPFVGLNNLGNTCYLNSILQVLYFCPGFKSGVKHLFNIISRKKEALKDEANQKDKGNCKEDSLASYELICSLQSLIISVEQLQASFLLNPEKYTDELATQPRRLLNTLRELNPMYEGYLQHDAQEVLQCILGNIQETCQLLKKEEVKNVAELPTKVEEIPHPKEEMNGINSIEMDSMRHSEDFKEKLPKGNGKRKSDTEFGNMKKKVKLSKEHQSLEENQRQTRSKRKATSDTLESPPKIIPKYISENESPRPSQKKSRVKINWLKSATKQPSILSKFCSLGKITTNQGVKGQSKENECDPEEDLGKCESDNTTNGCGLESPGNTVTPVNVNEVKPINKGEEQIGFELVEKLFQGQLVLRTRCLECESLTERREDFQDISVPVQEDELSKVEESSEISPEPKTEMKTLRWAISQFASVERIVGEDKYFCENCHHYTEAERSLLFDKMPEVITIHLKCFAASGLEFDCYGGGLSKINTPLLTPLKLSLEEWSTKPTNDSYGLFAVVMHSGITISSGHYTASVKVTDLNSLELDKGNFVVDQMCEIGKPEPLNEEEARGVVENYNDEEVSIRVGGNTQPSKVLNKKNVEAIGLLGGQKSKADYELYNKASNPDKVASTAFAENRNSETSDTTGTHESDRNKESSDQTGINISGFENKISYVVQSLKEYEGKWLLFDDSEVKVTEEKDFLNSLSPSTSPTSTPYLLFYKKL
Type: functional

SMILES | Potency
CCn1nc(-c2ccccc2)nc2c(=O)n(C)c(=O)nc1-2 | 89.1 µM (active)
